# Screening data: PubChem, National Center for Advancing Translational Sciences (NCATS)
# Only some compounds are listed: those with a hit (about 8.7% of all), similar ones and a draw of the others.
# AMA1 RON2 block: AMA1-RON2 (P. falciparum) interaction inhibition. AlphaScreen AMA1-biotinylated RON2 peptide binding. Potency, µM (series often up to 58.2 µM), inactives show at the top dose activity change, negative = inhibition, hits mostly inhibitors. 360,000 compounds, 0.2% hits. AID 720542;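 note: 0% = vehicle wells and -100% = peptide control; nearly all actives have a fitted effect of over 45% in size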
#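 AMA1 (3D7) with his tag at 25 nM final met compounds first, then biotinylated RON2 peptide at 25 nM; detection used donor plus acceptor beads, 10 µg/mL apiece, read by AlphaScreen after 30 min at room temperature.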
# Pf growth 48h: inhibits P. falciparum growth in the first generation, 48 h; 310,000 compounds, 5.9% hits; Potency, µM (series often up to 28.7 µM), for inactives: at the top dose activity change, negative = inhibition, actives largely listed as inhibitors; P. falciparum luciferase growth in erythrocytes, 48 h
#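 Erythrocytes infected with P. falciparum carrying an integrated firefly luciferase reporter (2% hematocrit, 0.1% parasitemia final) were exposed to compounds in RPMI 1640 with 0.5% Albumax at 37 C, 5% CO2. Growth inhibition was scored as reduced luminescence.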
# Pf growth 96h: P. falciparum growth inhibition at 96 hour, primary screen for plastid delayed-death inhibitors; P. falciparum luciferase reporter growth, 96 h; Potency, µM (titrated, usually from 28.7 µM), inactives show at the highest dose activity change, negative = inhibition, most hits filed as inhibitors; 320,000 compounds, 6.9% hits; AID 504834
#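 Cell-based qHTS: luciferase-tagged P. falciparum in erythrocytes (2% hematocrit, 0.05% parasitemia final) incubated with compounds for 96 hours, 37 C, 5% CO2; luciferase detection reagent then added and luminescence measured.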
# VACV Venus inh: inhibitors of vaccinia virus (Venus reporter); AID 720580; 330,000 compounds, 0.46% hits; Vaccinia virus Venus reporter expression, fluorescence; Potency, µM (top dose mostly 36.5 µM), for the others: at the highest dose activity change, negative = inhibition, actives largely listed as inhibitors; calls by dose curve; tested in A549 cells; note: nearly all actives have a fitted effect of over 30% in size
# VACV mCherry inh: vaccinia inhibition (mCherry reporter). Vaccinia virus mCherry reporter infection, fluorescence. Potency, µM (highest dose often 36.5 µM), without a hit: at the top dose activity change, negative = inhibition, most hits filed as inhibitors. 310,000 compounds, 0.63% hits. AID 720579; calls by dose curve; tested in A549 cells; note: nearly all actives have a fitted effect of over 35% in size
# * = called active by the depositor; i = inactive; ? = inconclusive; · = no result given; [ ] = remark or other dose. Unless noted, calls come from the whole dose curve; as a rule, active = well fitted curve in the direction sought with a large enough effect; inconclusive = small, poorly fitted or top-dose-only effect, or another doubt; inactive = no such curve, though single readings can be large; an effect the other way counts as inactive or inconclusive. Unless noted, % is set by controls: 0 for no effect and ±100 for the full control effect; potency is the fitted concentration of half-maximal effect.
SMILES,AMA1 RON2 block,Pf growth 48h,Pf growth 96h,VACV Venus inh,VACV mCherry inh
NC(=S)N=Nc1c(O)n(Cc2ccccc2)c2ccccc12,45%,?,14%,0.32µM*,?
CCN1C(=NCc2cccc(Cl)c2)N[C@@H](c2cccc(C(F)(F)F)c2)C(C(=O)OC)=C1C,·,·,·,?,-15%
c1ccc(Cn2nnnc2C(c2cccnc2)N2CCN(C3CCCCC3)CC2)cc1 (stereo not drawn),-6%,?,13µM*,0%,i
O=C(Cc1ccc(S(=O)(=O)N2CCOCC2)s1)N1CCN(S(=O)(=O)c2ccccc2F)CC1,8%,·,·,·,·
Cc1cc(C)cc(NC(=O)Cn2nnc(-c3ccccc3F)n2)c1,·,·,·,-8%,-15%
COc1ccc(CC(=O)OCC(=O)c2c[nH]c3ccccc23)cc1,5%,8.3µM*,-112%,·,·
COc1ccc(S(=O)(=O)N2CCN(C(=O)c3c(C)nn(-c4ccccc4)c3Cl)CC2)cc1,-9%,0%,4.7µM*,-29%,·
Cn1ccc2c(N(Cc3ccccc3)Cc3ccccc3)cc3c(c21)C1CCC3C1 (stereo not drawn),?,·,·,-6%,13%
COc1ccc(Cl)cc1NC(=O)Cc1c(F)cccc1Cl,11%,?,5.9µM*,-17%,-9%
O=C(/C=C/c1ccccc1)c1cc(Br)ccc(=O)c1O,-15%,·,?,?,·
Cc1nn(-c2ccc(N3CCCC3)nn2)c(C)c1CCC(=O)N1CCN(c2ccc(F)cc2)CC1,·,·,·,-17%,-13%
COc1ccc2c(c1)Cc1sc(NC(=O)c3ccccc3)nc1-2,26%,·,2.9µM*,-28%,-10%
COc1ccc(/C=N\NC(=S)SCN2C(=O)C3CCC(C)(C2=O)C3(C)C)cc1 (stereo not drawn),?,·,·,-13%,-20%
Cc1c(C(=O)Nc2ccc(S(=O)(=O)N(C)C3CCN(C)CC3)cc2)oc2ccccc12,-10%[11.6 µM],4.7µM*,?,?,-10%
C=CCCC(=O)Nc1nc(C)c(-c2csc(Nc3ccc(Cl)cc3Cl)n2)s1,14%,?,8.3µM*,?,?
O=C(Nc1c(-c2ccccc2)nc2ccc(Cl)cn12)c1cccs1,-11%,0%,5.2µM*,-9%,-16%
CS(=O)(=O)N1CCN(C(=O)COc2ccccc2)CC1,24%,-3%,-2%,1%,-3%
CC(=O)N1CCOc2ccc(S(=O)(=O)N(C)c3cccc(C)c3)cc21,6%,0%,-24%,·,·
COc1ccc(OC)c(NC(=O)Cc2c(C)n(C(=O)c3ccc(Cl)cc3)c3ccc(OC)cc23)c1,·,·,·,-18%,-25%
COc1ccc(C(=O)CSc2nnc(CN3CCCCC3)n2-c2ccc(Cl)cc2)cc1OC,-1%[11.6 µM],?,10µM*,-16%,-19%
COc1ccc(NC(=O)c2ccco2)cc1NC(=O)c1cc(OC)c(OC)c(OC)c1,·,·,·,0%,-7%
O=[N+]([O-])c1ccc(Oc2cccc(Br)c2)c2ccncc12,?,12µM*,·,?,-6%
FC(F)(F)c1cccc(N2CCN(C(=S)NC3CCCC3)CC2)c1,-8%,?,13µM*,?,·
CC1Cc2ccccc2N1S(=O)(=O)c1cnc[nH]1 (stereo not drawn),-7%,-21%,?,-8%,i
Cc1ccc(S(=O)(=O)N2CCN(C(=O)COC(=O)COc3ccc(Br)cc3)CC2)c(C)c1,0%,·,·,·,·
COc1ccc(-c2ccc(SCc3ccccn3)nn2)cc1OC,20%,3%,2.6µM*,·,·
CCOC(=O)c1c(C)[nH]c(CCC(=O)NCCCN2CCN(c3ccccc3F)CC2)c1C,·,·,·,-18%,-17%
CCOC(=O)C1=C(C)NC2=C(C(=O)c3ccccc32)C1c1cccnc1 (stereo not drawn),0%,-11%,3%,-11%,·
Cc1ccc(N(CN2C(=O)c3ccccc3C2=O)C(=O)c2ccc([N+](=O)[O-])cc2[N+](=O)[O-])cc1,-19%,20%,3.7µM*,·,·
Cc1ccccc1OCC(=O)N/N=C/c1ccc2c(c1)OCCO2,-3%,-1%,2.6µM*,-27%,-24%
